# Assay results: the supplement of paper PMC6805474
# Tested on: Schistosoma mansoni schistosomula (LE)
# Experiment: XTT viability relative to DMSO control; higher = more viable (less active)
# Details: 72 h; 10 µM
# Protocol: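 XTT/PMS was then added for a further 24 h (72 h total) and A450 was read. % viability = (sample - heat-killed control)/(DMSO control - heat-killed control) x 100, from duplicate wells in two independent experiments.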
row,Compound,XTT viability
1,CC1CCCCN1C(=O)NCCc1coc(-c2ccc(F)cc2)n1 (configuration not stated),131%
2,COc1ccc(S(=O)(=O)Nc2ccc(CN3CCN(C(=O)c4cccc(C#N)c4)CC3)cc2)cc1,144%
3,Cc1cc(Cl)c(S(=O)(=O)N2CCCC2)cc1OCC(=O)NC1CCCCC1,111%
4,COc1cccc(CC(=O)N2CCC(n3c(C)nc4ccc(F)cc43)CC2)c1,116%
5,O=C(Nc1cccc(Cl)c1)c1cnc(N2CCN(c3ccncc3)CC2)c(Cl)c1,3.67%
6,CC[C@@H]([C@H](C)O)n1ncn(-c2ccc(N3CCN(c4ccc(OC[C@@H]5CO[C@@](Cn6cncn6)(c6ccc(F)cc6F)C5)cc4)CC3)cc2)c1=O,88.8%
7,NC(=O)c1cc(Br)ccc1OCCOc1ccccc1,110%
8,Cc1noc(C)c1C(=O)N1CCCC(c2[nH]c3c(C)cccc3c2-c2ccncc2)C1 (configuration not stated),67.5%
9,Cc1cc(Nc2ccncc2)n2nc(C)c(-c3ccccc3Cl)c2n1,64.9%
10,Nc1ncnc2c1ncn2[C@@H]1O[C@H](COS(=O)(=O)NC(=O)c2ccccc2O)[C@@H](O)[C@H]1O,113%
11,C[C@H]1COc2c(N3CCN(C)CC3)c(F)cc3c(=O)c(C(=O)O)cn1c23,67.9%
12,O=C(c1cc2ccccc2o1)N1CCN(Cc2ccc3c(c2)OCO3)CC1,110%
13,Cc1cnc(N2CCN[C@@H](Cc3ccccc3)C2)nc1Oc1ccc(-n2ccnc2)cc1,17.8%
14,CCCNC(=O)N1CCC2(CC1)CC(=O)c1cc(C)ccc1O2,102%
15,COc1ccc2nc(C)cc(OCC(=O)Nc3ccccc3OC)c2c1,108%
16,COc1cc(NC(=O)Cc2nn(C)c(=O)c3ccccc23)ccc1Cl,104%

row,Compound,XTT viability
1,O=C(Nc1cccnc1)c1c(O)c2cccc3c2n(c1=O)CC3,118%
2,OCc1ccc(-c2cncc(Nc3cccc(Cl)c3)c2)cc1,99.5%
3,CC(=O)N(CCN(C(=O)c1ccc(F)cc1)c1ccccc1)c1ccccc1,117%
4,CCc1c(C)nc(-n2nc(C)cc2NC(=O)c2ccccc2SC)[nH]c1=O,-1.13%
5,CC(C)(C)C(=O)N(CCCCCCN1C[C@H](O)[C@@H](O)[C@H](O)[C@H]1CO)C1CCCCCC1,122%
6,O=C(NC1CC1)c1ccc(N2CCC(Cc3ccccc3)CC2)nc1,91.1%
7,Cc1cc(O)nc(-n2nc(C)cc2C)n1,93.1%
8,CCc1ccccc1-n1c(C)cn2c3c(=O)n(C(C(=O)OC)C(C)C)c(=O)n(C)c3nc12 (configuration not stated),108%
9,COc1ccc(N(CCc2cccc(C)n2)C(=O)C2CCCCC2)cc1,88.7%
10,CCc1cc(=O)n(C)c(SC(C)C(=O)Nc2ccc(F)cc2)n1 (configuration not stated),115%
11,CO[C@@H](C(=O)N1Cc2[nH]nc(NC(=O)c3ccc(N4CCN(C)CC4)cc3)c2C1)c1ccccc1,97.4%
12,Cc1cc(Cl)ccc1NC(=O)CCc1ccc(S(=O)(=O)NCC(C)C)cc1,107%
13,Cc1cccc(Cn2ccc(NC(=O)c3ccc4c(c3)OCO4)n2)c1,93.2%
14,CS(=O)(=O)c1ccccc1C(=O)N(Cc1ccccc1)c1ccccc1,106%
15,Cc1ccccc1CN1CCC(O)(c2ccc(Cl)c(C(F)(F)F)c2)CC1,71.1%
16,c1ccc(Oc2ccc(-c3cc(N4CCNCC4)[nH]n3)cc2)cc1,25.2%
